Screening data deposited in PubChem by several laboratories.
PERK inh: blocks human PERK kinase | inhibition, % at 5.6 µM | 220,000 tested, 0.17% active | CHO PERK-DD fusion, SEAP luminescence translation reporter | Q9NZJ5;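 active = inhibition above the mean inhibition of all tested compounds plus 3 SD, set separately per screening campaign, cut at about 2.9% in these data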;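 also: PERK kinase domain activated by AP20187 dimerizer at 100 nM; 0% = DMSO with dimerizer and 100% = rapamycin at 8.4 µM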
eIF4E-4G inh: eIF4E/eIF4G interaction inhibition in translation initiation | AID 782 | inhibition, % at 21.7 µM | TR-FRET eIF4E-eIF4GI(517-606) binding, 2 h | 220,000 tested, 0.37% active | P63073+Q04637;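 active = inhibition above about 30%, limit read from the data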;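 also: 0% = full FRET control wells and 100% = background wells lacking eIF4GI fragment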
Autophagy mod: autophagy modulation, high-content screen; MEF GFP-LC3 puncta imaging; test concentration mostly 10 µM; calls only at 10 µM (by protocol); 190,000 tested, 0.98% active; AID 463193;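 active = percentage of spot-positive cells more than 3 SD above its plate mean, without a fluorescence outlier flag or 80% toxicity; inconclusive = no clear call, values can overlap the other calls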;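 also: spot-positive cell cutoff set from DMSO-treated cells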
INS promoter inh: TRM-6 insulin promoter activity inhibition. TRM-6 cells (human fetal islet line), insulin promoter-eGFP reporter, imaging; reporter expression induced with tamoxifen. inhibition, % at 2 µM. 130,000 tested, 0.9% active;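 active = inhibition above the mean plus 3 SD, with well images judged a real hit on visual review, cut at about 60% in these data, passing the limit was not always enough; inconclusive = inhibition over the cutoff but images rejected on review; inactive = inhibition not above the cutoff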
Ins promoter up: MIN6 insulin promoter up-regulation | MIN6 insulin promoter-GFP reporter, high-content imaging; hits give high values | z-score at 5 µM | 190,000 tested, 0.3% active;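 active = z-score above 3 at 5 µM with at least 500 cells counted in the well; inconclusive = wells under 500 cells, flagged as cytotoxic or low count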
The depositor's hits bear a star; i = inactive; ? = inconclusive; . = not tested or not shown; + = active, no number; [ ] = another dose, or the depositor's remark. Only some compounds are listed: those with a hit (about 2% of all), similar ones and a draw of the others.

SMILES	PERK inh	eIF4E-4G inh	Autophagy mod	INS promoter inh	Ins promoter up
O=C(Nc1ccc(Cl)cc1)/C(=C/c1cccc(O)c1)c1nc2ccccc2s1	-1	-2	+	-3	-0.39
O=C(NCc1ccccc1)N[C@@H](Cc1c[nH]c2ccccc12)C(=O)O	0	1	i	75*	0.47
COc1ccc(/C=N/NC(=O)OC(C)(C)C)cc1OC	1	-1	i	.	1.7
Cc1ccc(C)c(OCCCCn2ccnc2)c1	-1	4	i	-23	-0.42
CCCCCCCCCCCCCCCCn1cc[n+](C)c1	1	43*	+	-124	?
Oc1ccc(/C=N/N2CCN(C3c4ccccc4-c4ccccc43)CC2)cc1O	-1	4	.	.	-0.01
CCOC(=O)N1CCC(N(CCCOC)C(=O)Nc2cccc(OC)c2)CC1	0	2	i	-62	-0.8
COc1cc(C(=O)Nc2ccc3c(c2)Cc2cc(NC(=O)c4cc(OC)c(OC)c(OC)c4)ccc2-3)cc(OC)c1OC	-1	4	i	.	-0.11
O=C(O)c1cccc2c1C(=O)c1ccccc1C2=O	2	1	+	.	1.1
Cc1ccc(/C=N/NC(=O)C[n+]2ccccc2)s1	0	1	.	.	-0.03
COC(=O)C1=C(NC(=O)c2ccccc2C)CCS1	0	0	+	.	0.63
CCCCN(C)C1=Nc2cccc3cccc1c23	0	2	i	75*	.
N#CCCN(C(=O)COC(=O)c1ccc(S(=O)(=O)Nc2ccccc2)cc1)c1ccccc1	0	9	i	-21	0.28
O=C(NN=C1CCCC1)c1ccccc1OCc1ccc(Cl)cc1	-1	-1	i	-33	0.11
N/C(=N\OC(=O)C(c1ccccc1)c1ccccc1)c1ccccn1	-1	-5	i	0	.
COc1cc(CN2CCNC(=O)C2CC(=O)N2CCc3ccccc3C2)cc(OC)c1 (centres undefined)	0	1	i	-75	.
OC1(c2cccc(C(F)(F)F)c2)CCN(c2ncnc3c2[nH]c2ccccc23)CC1	1	9	+	.	.
COc1cc(/C=C/C(=O)O)cc(S(=O)(=O)Nc2ccccc2Cl)c1OC	1	17	i	7	0.01
CCOC(=O)Cc1csc2nc3sc(C)c(C)c3c(=O)n12	-1	-1	i	38	0.39
O=C(Cn1c(=O)oc2cc(S(=O)(=O)N3CCCC3)ccc21)N1CCc2ccccc2C1	0	0	i	.	0.89
CCOC(=O)C1=C(C)NC2=C(C(=O)CC(c3cccs3)C2)C1c1cccs1 (centres undefined)	-2	-2	+	-419	-0.31
COc1ccccc1NS(=O)(=O)c1cc(C(=O)N2CC(C)CC(C)C2)ccc1C (centres undefined)	-2	6	i	.	-0.56
CCOC(=O)N1CCN(C(=O)c2ccc3nc(C)sc3c2)CC1	1	3	i	71*	-0.41
O=Nc1c(O)n(Cc2ccc(Cl)cc2)c2ccccc12	1	12	i	17	3*
Cc1cc(C)n(-c2cccc(Cl)c2)c(=O)c1C#N	-1	0	+	.	0.76
SMILES	PERK inh	eIF4E-4G inh	Autophagy mod	INS promoter inh	Ins promoter up
CN1C(=O)CC(N2CCN(Cc3ccc(Cl)cc3)CC2)C1=O (centres undefined)	1	-3	i	-41	3.9*
COc1ccc2nc(Nc3nc(CSc4nnnn4-c4ccccc4)cc(=O)[nH]3)nc(C)c2c1	2	-2	+	14	-0.43
COc1ccc(C2C(C(=O)N3CCOCC3)CCC(=O)N2c2ccc(OC)cc2)cc1 (centres undefined)	0	-10	i	.	3.7*
CNC(=S)NCc1ccc2[nH]c(C)cc2c1	0	-2	i	55	1.6
COc1ccc(S(=O)(=O)Nc2ccc3c(c2)OCO3)cc1C	-1	2	i	86*	.
Cc1cc(C)n2nc(SCC(=O)N(C)c3c(N)n(Cc4ccccc4)c(=O)[nH]c3=O)nc2n1	0	-2	i	18	0.08
Cc1ccsc1/C=N/NC(=O)c1ccc(Cn2cc(Br)cn2)o1	-2	-4	+	15	-0.08
N#Cc1c2c(c(Nc3ccccc3)n3c1nc1ccccc13)CCC2	0	-7	i	-30	0.23
O=C(CCCCCCC(=O)c1ccccc1)c1ccccc1	2	3	i	57	0.42
Cc1cccc(NC(=O)CN2C(=O)S/C(=C\c3ccc(O)c([N+](=O)[O-])c3)C2=O)c1	0	-4	i	-8	0.09
CCOc1c(Cl)cc(CNCC(O)c2ccccc2)cc1OC (centres undefined)	1	3	+	-22	0.07
CC1CCCC(NC(=O)COC(=O)c2sc3ccccc3c2Cl)C1C (centres undefined)	1	8	i	-35	0.95
N#Cc1c(C(F)(F)F)cc(-c2ccccc2)nc1SCC(=O)Nc1sc2c(c1C#N)CCC2	1	-19	+	-143	-0.03
CCOC(=O)N1CCc2c(sc(NC(=O)CN3CCOCC3)c2C(=O)Nc2ccccc2)C1	-1	6	+	.	0.04
CC(=O)Nc1ccc(/C=N/Nc2nc3ccccc3[nH]2)cc1	0	-1	i	.	0.55
CCC/C(=N/Nc1ccc(Cl)cc1)c1cnnc(-c2ccccc2)n1	1	.	+	5	.
Cn1nnnc1SCC(=O)Nc1cc(C(=O)O)cc(C(=O)O)c1	1	1	i	-24	-0.22
O=C(CCC(=O)N1CCN(S(=O)(=O)c2ccc3ccccc3c2)CC1)Nc1cc(Cl)cc(Cl)c1	-1	2	i	.	-0.22
Cc1cc(C)cc(NC(=O)C(NCCN2CCOCC2)c2ccccc2)c1 (centres undefined)	0	2	i	.	-0.62
CCS(=O)(=O)N1CCC(C(=O)N2CCN(Cc3ccccc3)CC2)CC1	2	-5	i	-29	0.03
O=C(COc1ccccc1-c1ccccc1)N/N=C/c1cccc2ccccc12	-1	3	+	-150	-2.1
CCOC(=O)c1cc(-c2ccc(OC)cc2)nn1-c1ccccc1C(=O)O	-1	34*	.	.	0.03
CN(CC(=O)Nc1ccc(F)c(F)c1F)c1cnccn1	0	2	i	.	.
Cc1cc(NC(=O)c2noc3c2CCc2ccccc2-3)n(-c2ccccc2)n1	0	76*[fluorescence artefact?]	i	.	-1.3
COC(=O)c1cc(=O)n(Cc2ccc3c(c2)OCO3)c(=Nc2ccc(F)c(Cl)c2)s1	2.9*	9	i	.	0.76
SMILES	PERK inh	eIF4E-4G inh	Autophagy mod	INS promoter inh	Ins promoter up
COc1ccc(C)cc1Nc1nnc(C)c(=O)[nH]1	3	3	i	-40	-0.2
CC(=O)N(CC(C)(C)CC=C(C)C)c1ccccc1	2	6	i	65*	0.48
Cc1[nH]c2c(C)cccc2c1CCNS(=O)(=O)c1cccc([N+](=O)[O-])c1	0	2	+	.	.
COc1ccccc1C1CC(c2ccco2)=NN1S(C)(=O)=O (centres undefined)	1	1	i	.	.
Cc1cccc(C(=O)NC(=S)N2CCN(C(=S)NC(=O)c3cccc(C)c3)CC2)c1	0	-6	i	14	-0.39
COc1ccccc1NC(=S)NC(=O)/C=C/c1ccco1	0	0	i	50	0.23
CC(NCC(O)COC1CCC(C(C)(C)C)CC1)c1ccccc1 (centres undefined)	0	2	+	-24	-0.94
CCOC(=O)N1CCN(C2=Nc3cccc4cccc2c34)CC1	0	2	i	.	-0.29
